Measurements as given in a collection of fitness landscapes (doi:10.1126/science.1257360).
Over roughly 140,000 sequences, “enrichment ratio after two sorts for PhoP signalling” has its median near 0; the highest 2% begin near 11. The sample holds the highest values, similar sequences and a random draw of the others, so the mix is not that of the screen.

B1: PhoQ; a variant is named by its letters at X, in order, P23837 (parent)
chain: MKKLLRLFFPLSLRVRFLLATAAVVLVLSLAYGMVALIGYSVSFDKTTFRLLRGESNLFYTLAKWENNKLHVELPENIDKQSPTMTLIYDENGQLLWAQRDVPWLMKMIQPDWLKSNGFHEIEADVNDTSLLLSGDHSIQQQLQEVREDDDDAEMTHSVAVNVYPATSRMPKLTIVVVDTIPVELKSSYMVWSWFIYVLSANLLLVIPLLWVAAWWSLRPIEALAKEVRELEEHNRELLNPATTRELTSLVRNLNRLLKSERERYDKYRTTLTDLTHSLKTPLXXLQXXLRSLRSEKMSVSDAEPVMLEQISRISQQIGYYLHRASMRGGTLLSRELHPVAPLLDNLTSALNKVYQRKGVNISLDISPEISFVGEQNDFVEVMGNVLDNACKYCLEFVEISARQTDEHLYIVVEDDGPGIPLSKREVIFDRGQRVDTLRPGQGVGLAVAREITEQYEGKIVAGESMLGGARMEVIFGRQHSAPKDE

Variants of: B1
Assay: enrichment ratio after two sorts for PhoP signalling (ratio (wild type AVST 3.29)); higher = more functional
Settings: with PhoP (E. coli)

Row | Variant | enrichment ratio
1 | WDMF | ≤ 0.25
2 | KSIQ | ≤ 0.25
3 | WNCS | ≤ 0.25
4 | TCTE | ≤ 0.25
5 | TCTI | 17.1
6 | TCNK | ≤ 0.25
7 | TCTC | 11.4
8 | TCTK | 5.27
9 | TCIC | ≤ 0.25
10 | KCTI | ≤ 0.25
11 | TCTS | 17.5
12 | TCDW | ≤ 0.25
13 | KCTA | ≤ 0.25
14 | TCTA | 11.4
15 | TCTH | 3.96
16 | WMFM | ≤ 0.25
17 | HQPT | ≤ 0.25
18 | PYKQ | ≤ 0.25
19 | WRPH | ≤ 0.25
20 | LLYS | ≤ 0.25
21 | VMRN | ≤ 0.25

Row | Variant | enrichment ratio
22 | AANR | ≤ 0.25
23 | IGAM | ≤ 0.25
24 | SVEG | ≤ 0.25
25 | NHNM | ≤ 0.25
26 | VWYA | ≤ 0.25
27 | SFCD | ≤ 0.25
28 | SSCV | 18.4
29 | SSCS | 9.51
30 | FSCQ | 7.11
31 | SSCI | 24.5
32 | KSCG | 1.82
33 | SSCG | 12.6
34 | SPCV | ≤ 0.25
35 | TSCG | 7.32
36 | SLCV | 7.13
37 | SSQP | ≤ 0.25
38 | SSCE | 3.26
39 | SSCQ | 13.4
40 | AHKE | ≤ 0.25
41 | PMIW | ≤ 0.25
42 | RAKS | ≤ 0.25

Row | Variant | enrichment ratio
43 | VANQ | ≤ 0.25
44 | IINC | ≤ 0.25
45 | VHNE | ≤ 0.25
46 | SDFS | ≤ 0.25
47 | PMPC | ≤ 0.25
48 | KFDS | ≤ 0.25
49 | YAQF | ≤ 0.25
50 | EIRD | ≤ 0.25
51 | SSWL | 10.6
52 | SSCL | 18.7
53 | SSNL | 3.91
54 | WSRR | ≤ 0.25
55 | ELIY | ≤ 0.25
56 | KGHE | ≤ 0.25
57 | VIMF | ≤ 0.25
58 | CTTS | 16.8
59 | TTTC | 5.52
60 | TTTS | 14.1
61 | KCHH | ≤ 0.25
62 | TCHH | 26.2
63 | FCHH | ≤ 0.25

Row | Variant | enrichment ratio
64 | CSTS | ≤ 0.25
65 | YTTS | ≤ 0.25
66 | KSHH | ≤ 0.25
67 | TTHH | 11.8
68 | YTHH | ≤ 0.25
69 | LTTS | ≤ 0.25
70 | SRLA | ≤ 0.25
71 | NNFT | ≤ 0.25
72 | PAYF | ≤ 0.25
73 | PHQG | ≤ 0.25
74 | LARQ | ≤ 0.25
75 | VYWL | ≤ 0.25
76 | HTSP | ≤ 0.25
77 | QDNG | ≤ 0.25
78 | PCTP | ≤ 0.25
79 | KNRD | ≤ 0.25
80 | PYIP | ≤ 0.25
81 | SDAL | ≤ 0.25
82 | TCES | ≤ 0.25
83 | VDIK | ≤ 0.25
84 | KVYK | ≤ 0.25
